Several values for one entry are separate records, joined by “and”; a condition that tells them apart may be missing. Equal entries are not always repeated. Inconclusive results are not listed. Activity calls are given as the source filed them. Unless noted, calls follow the shape of the dose curve; as a rule, active = well fitted curve in the direction sought with a large enough effect; inconclusive = small, poorly fitted or top-dose-only effect, or another doubt; inactive = no such curve, though single readings can be large; an effect the other way counts as inactive or inconclusive.

Assay [1] in a line: qHTS Assay for Identification of Small Molecule Agonists for NFkB Signaling Pathway. (AID 624478).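 Also: compounds tested together with TNF alpha at its EC50 of 10 pM; 0% is about no effect.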 Put shortly: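 Compounds were added with 10 pM TNF alpha (EC50 level) to ME-180 NFkB-bla cells in low-serum Opti-MEM and incubated 5 hrs at 37 C. Beta-lactamase FRET read-out used 405 nm excitation and 460 and 530 nm emission.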
Assay [2] can be described thus: Cell Proliferation Assay against the TMD8 Cell Line (AID 651645).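 Also: cells exposed to compound for 48 h before reading.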 As to conditions: TMD8 DLBCL cell line proliferation/viability; at 46.1 µM (top of the series). The method, boiled down:
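TMD8 ABC DLBCL cells, 500 per well in phenol red-free RPMI with 5% FBS, were treated with compound by pin transfer and incubated 48 hours at 37C, 5% CO2. Viability was read by CellTiter-Glo luminescence, normalised to DMSO (100%) and 9.2 uM bortezomib (0%).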

Assay [3] in a line: Cell Proliferation Assay against the HBL1 Cell Line (AID 651646).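 Also: cells exposed to compound for 48 h before reading.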 As to conditions: HBL1 DLBCL cells; at 46.1 µM (top of the series). The method, boiled down: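 HBL1, 500 cells/well, RPMI no phenol red + 5% FBS; cpd pinned, 48 h 37C/5% CO2; CellTiter-Glo, 15 min RT, luminescence. % activity: DMSO = 100%, bortezomib 9.2 uM final = 0%.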
Assay [4] can be described thus: Cell Proliferation Assay against the TMD8 Cell Line (Caspase readout at 16 hrs) (AID 651712). Also: potency is read from the fitted curve at half-maximal effect. Put shortly:
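Caspase-Glo luminescence after 16 h compound exposure of TMD8 cells, 37 °C, 5% CO2. Medium: RPMI without phenol red, 5% FBS. Normalisation: DMSO = 0%, bortezomib 9.2 uM final = 100%.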

Assay [5] can be described thus: Cell Proliferation Assay against the TMD8 Cell Line (Caspase readout at 8 hrs) (AID 651713). Also: potency is read from the fitted curve at half-maximal effect. Put shortly: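 Apoptosis read-out: Caspase-Glo luminescence after 8 h compound exposure of TMD8 lymphoma cells at 37C, 5% CO2. Signals were normalized as percent activity between DMSO and bortezomib (9.2 uM final) controls.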
The nature of assay [6]: qHTS Assay for Identification of Small Molecule Antagonists for NFkB Signaling Pathway. (AID 624479; calls by dose curve;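 also: pathway stimulated with TNF alpha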; also: potency is read from the fitted curve at half-maximal effect). In general terms: Quantitative high-throughput screening tests each substance at several concentrations.

Consider `Fc1cc(-c2cccc3ncc(-c4cnn(C5CCNCC5)c4)nc23)cc(F)c1CN1CCOCC1`, for which the call in assay [1] was inactive. The viability (% of control) in assay [2] turned out to be 1.53%. Also, the viability, percent of control in assay [3] is 2.06%.

In the case of `CC1(O)CC(c2nc(-c3ccc4ccc(-c5ccccc5)nc4c3)c3c(N)nccn23)C1` (stereo unspecified), the call in assay [1] was inactive. In assay [2], the viability (% of control) was determined as 2.23%. Further, the viability, percent of control in assay [3] was 43%. In addition, the Potency in assay [4] was 26.4 µM (active). Moreover, the Potency result in assay [5] was “inactive”.

On to `CC(C)(C)OC(=O)Nc1ccc(-c2cc(C(=O)NCCCCCCC(=O)NO)no2)cc1`, for which the result in assay [1] was inactive. Further, in assay [6], the Potency entry was “inactive”. In assay [3], the viability, percent of control was found to be 3.39%. Further, the Potency in assay [4] was 1.32 µM (active).

Take `CN(C)CCCN=c1c2ccccc2n(C)c2[nH]c(=O)n(C)c(=O)c12`: the call in assay [1] was inactive. Further, in assay [2], the viability (% of control) was 1.93%. Besides, in assay [3], the viability, percent of control is 32.9%. Further, the Potency in assay [4] is 20.9 µM (active); in assay [5], 26.4 µM (active).

`CC(=O)c1c(C)c2cnc(Nc3ccc(N4CCNCC4)cn3)nc2n(C2CCCC2)c1=O`: the call in assay [1] was inactive. The results for the Potency in assay [6], in assay [4] and in assay [5] were 16.8 µM (active), 18.7 µM (active) and 33.2 µM (active), respectively. In assay [2], the viability (% of control) came to 0.508%. Besides, the viability, percent of control in assay [3] amounted to 1.52%.

Consider `Cc1cc(Nc2cc(N3CCN(C)CC3)nc(Sc3ccc(NC(=O)C4CC4)cc3)n2)n[nH]1`, for which the outcome in assay [1] was inactive. Further, the viability, percent of control in assay [3] came to 27.1%. Besides, the Potency entry in assay [5] is “inactive”.

For `N#CCNC(=O)c1ccc(-c2ccnc(Nc3ccc(N4CCOCC4)cc3)n2)cc1`, the outcome in assay [1] was inactive. The Potency in assay [6] was 0.668 µM (active); in assay [4], 5.26 µM (active). For the same compound, in assay [2], the viability (% of control) worked out at 7.51%. Moreover, the viability, percent of control in assay [3] worked out at 25.4%.

In the case of `COc1cc(C(C)C)c2c(c1)S(=O)(=O)N(COc1cc(=O)n3cccc(OCCN4CCCCC4)c3n1)C2=O`, the compound was classed as inactive in assay [1]. The Potency in assay [6] is 14.9 µM (active). Moreover, the viability, percent of control in assay [3] was found to be 1.12%. For the same compound, the Potency entry in assay [4] is “inactive”.

Turning to `C[C@@H](Oc1cc(-n2cnc3ccc(CN4CCN(C)CC4)cc32)sc1C(N)=O)c1ccccc1C(F)(F)F`, in assay [1], the compound was classed as inactive. Also, the Potency entry in assay [6] was “inactive”. Besides, in assay [2], the viability (% of control) stood at 2.56%. The viability, percent of control in assay [3] was found to be 3.16%. Moreover, in assay [5], the Potency was 23.5 µM (active).

Regarding `CCN(CC)CCCCNc1ncc2cc(-c3cc(OC)cc(OC)c3)c(NC(=O)NC(C)(C)C)nc2n1`, in assay [1], the call was inactive. In addition, in assay [2], the viability (% of control) turned out to be 3%. Also, the viability, percent of control in assay [3] amounted to 7.6%. Further, in assay [4], the Potency result is “inactive”. Also, in assay [5], the Potency was 26.4 µM (active).

Take `Cc1ccc(C(N)=O)cc1Nc1nccc(-c2cn(C(C)C)c3cnccc23)n1`: in assay [1], the compound was classed as inactive. For the same compound, the results for the Potency in assay [6], in assay [4] and in assay [5] were 0.421 µM (active), 2.64 µM (active) and 14.8 µM (active), respectively. In assay [3], the viability, percent of control was determined as 14.4%.

As to `CNc1nccc(-c2cccnc2Oc2cc(C(=O)Nc3cccc(C(F)(F)F)c3)ccc2C)n1`, in assay [1], the compound was called inactive. Also, the Potency in assay [6] was 13.3 µM (active). Besides, in assay [2], the viability (% of control) was found to be 6.17%. Moreover, in assay [3], the viability, percent of control is 25.3%. Besides, in assay [5], the Potency entry is “inactive”.

`CCC(=C(c1ccccc1)c1ccc(OCCN(C)C)cc1)c1ccccc1`: the Potency is 21.1 µM (active) in assay [6] and 33.2 µM (active) in assay [5]. Further, the viability (% of control) in assay [2] was -0.936%. Moreover, the viability, percent of control in assay [3] is -1.5%.

Regarding `C=CC(=O)Nc1cccc(Oc2nc(Nc3ccc(N4CCN(C)CC4)cc3OC)ncc2Cl)c1`, in assay [1], the result was inactive. Further, the Potency result in assay [6] is “inactive”. In addition, in assay [2], the viability (% of control) stood at 0.697%. The viability, percent of control in assay [3] was 2.13%. For the same compound, the Potency in assay [5] was 7.43 µM (active).

On to `CC[C@H](CO)Nc1nc(NCc2ccccc2)c2ncn(C(C)C)c2n1`, for which the outcome in assay [1] was inactive. In addition, the viability (% of control) in assay [2] is 7.77%. Besides, in assay [3], the viability, percent of control turned out to be 55%. Further, the Potency in assay [4] is 0.935 µM (active).

In the case of `Cc1cc(Nc2cc(N3CCN(C)CC3)nc(C=Cc3ccccc3)n2)n[nH]1`, the outcome in assay [1] was inactive. Also, the viability (% of control) in assay [2] came to 9.16%. In addition, the viability, percent of control in assay [3] came out at 3.87%. The Potency result in assay [5] was “inactive”.

With `Cc1cc(Nc2cc(NC(=O)c3c(Cl)cccc3Cl)ccn2)nc(N)n1`, in assay [1], the outcome was inactive. The Potency in assay [6] is 0.266 µM (active); in assay [4], 18.7 µM (active); in assay [5] it was 29.6 µM (active). In assay [2], the viability (% of control) is 2.69%. The viability, percent of control in assay [3] was 31.3%.

As to `c1cc(-c2cnn3cc(-c4ccc(OCCN5CCCCC5)cc4)cnc23)ccn1`, the call in assay [1] was inactive. The viability (% of control) in assay [2] turned out to be 2.17%. Moreover, the viability, percent of control in assay [3] was 8.17%.

In the case of `O=C(NCCCNc1nc(Nc2cccc(NC(=O)N3CCCC3)c2)ncc1I)c1cccs1`, the outcome in assay [1] was inactive. Further, the Potency in assay [6] was 9.43 µM (active) and 5.3 µM (active); in assay [4], 13.2 µM (active) and 5.9 µM (active); in assay [5] it was 26.4 µM (active) and 29.6 µM (active). Further, the viability (% of control) in assay [2] was 1.52% and 1.4%. Moreover, the viability, percent of control in assay [3] is 26.8% and 21.3%.

As for `COc1cc(=C2C=c3ccccc3=N2)[nH]c1=Cc1[nH]c(C)cc1C`, the Potency entry in assay [6] and in assay [5] was “inactive” each time. Also, in assay [2], the viability (% of control) was 6.25%. Further, the viability, percent of control in assay [3] was found to be 26%.

`Nc1ccc(C(=O)c2cc3c(ccc4ccccc43)[nH]2)cc1`: the result in assay [1] was inactive. Moreover, the Potency was 14.9 µM (active) in assay [6] and 26.4 µM (active) in assay [4]. In addition, the viability (% of control) in assay [2] stood at 28.2%. The viability, percent of control in assay [3] came out at 14.4%. Besides, the Potency result in assay [5] was “inactive”.

In the case of `COc1cc2nccc(Oc3ccc(NC(=O)C4(C(=O)Nc5ccc(F)cc5)CC4)cc3)c2cc1OC`, the result in assay [1] was inactive. The values for the Potency in assay [6] and in assay [4] were 16.8 µM (active) and 26.4 µM (active), respectively. The viability, percent of control in assay [3] was determined as 3.78%.
